Screens as filed in PubChem.
Rows were chosen to be rich in hits. Some 7% of all compounds tested hit in one or more screens of this group.
PI5P4K alpha inh – qHTS for Inhibitors of phosphatidylinositol 5-phosphate 4-kinase (PI5P4K); PI5P4Kalpha enzyme, ADP-Glo luminescence, 60 min; active compounds read low; Phosphatidylinositol 5-phosphate 4-kinase type-2 alpha (Homo sapiens), P48426; max response, %; 330,000 compounds, 1.2% hits; AID 652105, 2013; active means max response of -50% or lower; inconclusive means between -30% and -50%; inactive means -30% or higher; further: value at the top dose of about 77 µM
Target sequence (P48426 whole entry, looked up): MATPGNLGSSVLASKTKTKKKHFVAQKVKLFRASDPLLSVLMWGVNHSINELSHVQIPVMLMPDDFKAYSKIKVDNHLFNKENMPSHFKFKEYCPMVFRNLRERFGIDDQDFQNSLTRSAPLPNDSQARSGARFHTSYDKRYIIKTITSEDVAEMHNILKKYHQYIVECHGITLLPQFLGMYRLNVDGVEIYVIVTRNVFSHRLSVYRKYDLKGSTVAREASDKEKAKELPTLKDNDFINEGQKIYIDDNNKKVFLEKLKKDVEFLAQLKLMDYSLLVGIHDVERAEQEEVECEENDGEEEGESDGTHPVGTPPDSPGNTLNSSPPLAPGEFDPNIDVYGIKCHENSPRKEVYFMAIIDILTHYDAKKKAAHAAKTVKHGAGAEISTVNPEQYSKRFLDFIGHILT
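Controls without substrate or without enzyme flank wells where PI5P4Kalpha converts substrate using 5 microM ATP (final). Incubation lasts 60 minutes at room temperature; ADP formed is read by ADP-Glo luminescence.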
GCN5L2 inh – qHTS Assay for Inhibitors of GCN5L2; Potency, µM (titrated, usually from 58.9 µM), hits mostly inhibitors; Histone acetyltransferase KAT2A (Homo sapiens), Q92830; GCN5L2 HAT assay, ThioGlo1 CoA-SH fluorescence; 390,000 compounds, 0.21% hits
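Compounds, pin-transferred from DMSO stocks, meet 20nM GCN5L2 for 15 min before the reaction begins with H3(1-25) peptide (75uM) and acetyl-CoA (70uM). Thiol-reactive ThioGlo1 reports CoA release over 20 min at room temperature.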
BAZ2B inh – qHTS Assay for Inhibitors of BAZ2B. Bromodomain adjacent to zinc finger domain protein 2B (Homo sapiens), Q9UIF8. AlphaScreen BAZ2B-H3K14Ac peptide displacement. Potency, µM (titrated, usually from 114 µM), actives largely listed as inhibitors. 360,000 compounds, 4.4% hits; further: nearly all actives have a fitted effect of over 60% in size
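Compounds, titrated to a top concentration of 110 uM, were incubated 30 min at room temperature with preformed BAZ2B/acetyl-K14 H3 peptide complex (50 nM each). Proximity signal was measured by AlphaScreen after 20 min with beads.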
PLK1 PBD block – qHTS for Inhibitors of PLK1-PDB (polo-like kinase 1 - polo-box domain): Primary Screen; 360,000 compounds, 2.8% hits; AID 720504, 2013; Plk1 PBD binding of FITC phosphopeptide, fluorescence polarization; Potency, µM, usual class: inhibitors; Serine/threonine-protein kinase PLK1 (Homo sapiens), P53350; further: series mostly up to about 57 µM; nearly all actives have a fitted effect of over 65% in size
JMJD2A Tudor – qHTS Assay for Inhibitors of JMJD2A-Tudor Domain. Lysine-specific demethylase 4A (Homo sapiens), O75164. AlphaScreen JMJD2A-Tudor / H3K4me3 peptide binding. Potency, µM (highest dose often 114 µM), most hits filed as inhibitors. 390,000 compounds, 4.4% hits. AID 504339, 2011; further: nearly all actives have a fitted effect of over 50% in size
HP1b binding inh – HTS for Inhibitors of HP1-beta Chromodomain Interactions with Methylated Histone Tails; 390,000 compounds, 0.56% hits; AlphaScreen HP1-beta / biotin-H3K9me3 peptide binding; Chromobox protein homolog 1 (Homo sapiens), P83916; AID 540317, 2011; Potency, µM (series often up to 114 µM), usual class: inhibitors; further: nearly all actives have a fitted effect of over 70% in size
Target sequence (P83916 whole entry, looked up): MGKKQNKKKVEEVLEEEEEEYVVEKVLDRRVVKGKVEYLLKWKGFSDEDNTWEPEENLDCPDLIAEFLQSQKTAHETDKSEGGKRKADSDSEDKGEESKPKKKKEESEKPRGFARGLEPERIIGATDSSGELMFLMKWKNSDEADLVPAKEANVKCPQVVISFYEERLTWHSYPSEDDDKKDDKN
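Compound inhibition of the preformed complex between 50 nM HP1-beta and 50 nM biotinylated H3K9me3 peptide was read by AlphaScreen. Buffer was PBS pH 7.4 with 0.01% Tween-20. Incubations ran 30 min at room temperature, with 10 ug/mL donor/acceptor beads.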
JMJD2E inh – Confirmation qHTS Assay for Inhibitors of Human Jumonji Domain Containing 2E (JMJD2E) | shares compounds with JMJD2A Tudor | Recombinant JMJD2E, FDH-coupled NADH fluorescence (FDH is formaldehyde dehydrogenase) | Potency, µM (doses to about 56.8 µM), usual class: inhibitors | 140 compounds, 93% hits | AID 2677, 2010
FDH inh – Counterscreen for JMJD2E Inhibitors: qHTS Assay for Inhibitors of Formaldehyde Dehydrogenase (FDH); shares compounds with JMJD2A Tudor; FDH enzyme assay, NADH fluorescence kinetic; Potency, µM (doses to about 56.7 µM), most hits filed as inhibitors; 140 compounds, 10% hits; AID 2680, 2010
G9a confirm – qHTS Assay for Inhibitors of Histone Lysine Methyltransferase G9a: Hit Confirmation; shares compounds with JMJD2A Tudor; Potency, µM, hits mostly inhibitors; G9a H3K9 monomethylation, AlphaScreen, 2 h; 370 compounds, 89% hits; further: nearly all actives have a fitted effect of over 65% in size
RGS4 inh – qHTS for Inhibitors of Regulator of G Protein Signaling(RGS) 4: Hit Validation | shares compounds with JMJD2A Tudor | RGS4 GAP activity, Transcreener GDP fluorescence polarization | Potency, µM, usual class: inhibitors | 25 compounds, 80% hits
Hits are given with their value; [ ] = another dose, or the depositor's remark. Unless noted, the call rests on the fitted dose curve; in most records, active means well fitted curve in the direction sought with a large enough effect; inconclusive means small, poorly fitted or top-dose-only effect, or another doubt; inactive means no such curve, though single readings can be large; an effect the other way counts as inactive or inconclusive.

`CC(C)c1ccc(CNc2ccc(N3CCOCC3)cc2)cc1` gave PI5P4K alpha inh inactive, GCN5L2 inh inactive, BAZ2B inh 12.6µM, PLK1 PBD block inactive, JMJD2A Tudor 39.8µM, HP1b binding inh 11.2µM and G9a confirm 10.
Screening CN1C(=O)c2ccc(Oc3ccccc3)cc2C1=O returned PI5P4K alpha inh inactive, PLK1 PBD block inactive, JMJD2A Tudor inactive and HP1b binding inh inactive.
For Cc1ccccc1NCc1ccc(O)c2ncccc12 the results were GCN5L2 inh inactive, BAZ2B inh 50.1µM, PLK1 PBD block 2.99µM, JMJD2A Tudor 28.2µM, HP1b binding inh inconclusive, JMJD2E inh 1.41µM and FDH inh inactive.
Screening Cc1[nH]n(S(=O)(=O)c2ccccc2)c(=O)c1N=Nc1cccc(Cl)c1 returned PI5P4K alpha inh inactive, GCN5L2 inh inactive, BAZ2B inh inactive, PLK1 PBD block inactive, JMJD2A Tudor inactive and HP1b binding inh inactive.
Screening O=[N+]([O-])c1ccc(Sc2ccccc2)nc1 returned PI5P4K alpha inh inactive, GCN5L2 inh inactive, BAZ2B inh inactive, PLK1 PBD block inactive, JMJD2A Tudor inconclusive and HP1b binding inh inactive.
`CN(C)c1ccc(NC(=O)Nc2cccc3ccccc23)cc1` gave PI5P4K alpha inh inactive, GCN5L2 inh inactive, BAZ2B inh inconclusive, PLK1 PBD block inconclusive, JMJD2A Tudor inactive[11.4 µM], HP1b binding inh inactive and G9a confirm 1.12.
Screening N#Cc1cc(NCC2CCCO2)c([N+](=O)[O-])cc1C#N (centres undefined) returned PI5P4K alpha inh inactive, GCN5L2 inh inactive, BAZ2B inh inactive, PLK1 PBD block inactive, JMJD2A Tudor inactive and HP1b binding inh inactive.
For COc1ccc(C(=O)N2CCN(C(=O)CC(C)C)CC2)cc1OC the results were PI5P4K alpha inh inactive, GCN5L2 inh inactive, BAZ2B inh inactive, PLK1 PBD block inactive, JMJD2A Tudor inactive and HP1b binding inh inactive.
Screening Cc1cc(C)c(S(=O)(=O)N2CCOC2CNC(=O)C(=O)NCCc2ccc(S(N)(=O)=O)cc2)c(C)c1 (centres undefined) returned PI5P4K alpha inh inactive, GCN5L2 inh inactive, BAZ2B inh inactive, PLK1 PBD block inactive, JMJD2A Tudor inactive and HP1b binding inh inactive.
`CC(=O)Nc1ccc(N2CCCC2)cc1` gave PI5P4K alpha inh inactive, GCN5L2 inh inactive, BAZ2B inh inactive, PLK1 PBD block inactive, JMJD2A Tudor inactive, HP1b binding inh inactive and G9a confirm 6.32.
For CCOc1ccc(CNc2ccc(N3CCCC3)cc2)cc1 the results were GCN5L2 inh inactive, BAZ2B inh 17.8µM, PLK1 PBD block inconclusive, JMJD2A Tudor 63.1µM, HP1b binding inh inactive and G9a confirm 0.893.
For Cc1cccc(OCCCC(=O)Nc2ccc(N(C)C)cc2)c1 the results were PI5P4K alpha inh inactive, GCN5L2 inh inactive, BAZ2B inh inconclusive, PLK1 PBD block inactive, JMJD2A Tudor inconclusive, HP1b binding inh inactive and G9a confirm 0.893.
`COc1cc2c(cc1OC)CN(CCOc1ccc(Br)cc1)CC2` gave PI5P4K alpha inh inactive, GCN5L2 inh inactive, BAZ2B inh inactive, PLK1 PBD block inactive, JMJD2A Tudor inactive and HP1b binding inh inactive.
For O=C(/C=C/c1ccccc1)Nc1ccc(N2CCCCC2)cc1 the results were PI5P4K alpha inh inactive, GCN5L2 inh inactive, BAZ2B inh inactive, PLK1 PBD block inactive, JMJD2A Tudor inactive, HP1b binding inh inactive and G9a confirm 2.24.
For Cc1ccc(C(=O)Nc2ccc(N3CCCC3)cc2)cc1 the results were PI5P4K alpha inh inactive, GCN5L2 inh inactive, BAZ2B inh inactive, PLK1 PBD block inactive, JMJD2A Tudor inactive, HP1b binding inh inactive and G9a confirm 1.26.
Screening O=C(OCc1ccccc1)c1cccnc1 returned GCN5L2 inh inactive and G9a confirm 2.57.
For COc1cc(NC(=O)Cc2ccccc2)c(C(=O)O)cc1OC the results were PI5P4K alpha inh inactive, GCN5L2 inh inactive, BAZ2B inh inactive, PLK1 PBD block inconclusive, JMJD2A Tudor inconclusive and HP1b binding inh inactive.
COc1cc2c(NC3CCN(C)CC3)nc(N3CCCN(C)CC3)nc2cc1OCCCCCN was read as RGS4 inh inconclusive.
`O=C(CNC(=O)c1ccc(Br)o1)Nc1ccc(N2CCCCCC2)cc1` gave PI5P4K alpha inh inactive, GCN5L2 inh inactive, BAZ2B inh inconclusive, PLK1 PBD block inactive, JMJD2A Tudor inconclusive, HP1b binding inh inactive and G9a confirm 1.
CC(C)(C)C(=O)Nc1ccc(N2CCCC2)cc1 was read as PI5P4K alpha inh inactive, GCN5L2 inh inactive, BAZ2B inh inconclusive, PLK1 PBD block inactive, JMJD2A Tudor inactive, HP1b binding inh inactive and G9a confirm 2.52.
For Cn1cnnc1SCC(=O)NCCc1ccc(Cl)cc1Cl the results were PI5P4K alpha inh inactive, GCN5L2 inh inactive, BAZ2B inh inactive, PLK1 PBD block inactive, JMJD2A Tudor inactive and HP1b binding inh inactive.
Screening O=C(c1cccc(Br)c1)c1nc2ccccc2[nH]c1=O returned PI5P4K alpha inh inactive and PLK1 PBD block inactive.
`COc1ccc2c(c1)c(=O)c(S(=O)(=O)c1ccc(C)c(C)c1)cn2CC(=O)Nc1ccccc1` gave GCN5L2 inh inactive, BAZ2B inh inactive, JMJD2A Tudor inactive and HP1b binding inh inactive.
For COc1cc2cccc(OC)c(=O)c2c(O)c1OC the results were PI5P4K alpha inh inactive, GCN5L2 inh inactive, BAZ2B inh inactive, PLK1 PBD block inactive, JMJD2A Tudor inactive and HP1b binding inh inactive.
